Results reported in PubChem BioAssay.
The source made the active and inactive calls. Unless noted, the rule behind the calls is not given here.

Assays:
[1] = test system: XIP peptide (Xip251-270) binding; assay: small-molecule binders of XIP peptide, primary screen, biochemical, small-molecule microarray, fluorescence 635/667 nm, 0.1 µg/mL protein (AID 1182); conditions: fluorescent protein binding, 635 nm, higher = more signal, called active from +8 up or from −8 down
XIP peptide (Xip251-270) = assay: small-molecule binders of XIP peptide, primary screen, biochemical, small-molecule microarray, fluorescence 635/667 nm, 0.5 µg/mL protein (AID 1183); conditions: small-molecule microarray binding, fluorescence 635 nm; higher = more signal
[2] = Plasmodium falciparum growth inhibition, primary screen, strain 3D7, DAPI fluorescence, 100 nL (AID 1184);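 note: parasites grown inside human red blood cells in medium with human serum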; conditions: P. falciparum 3D7 growth, 3 d, higher = more signal
[3] = molecular target: Homeobox protein Hox-A13 (Mus musculus) (UniProt Q62424); assay: inhibitors of HoxA13-DNA binding, primary screen, biochemical, fluorescence polarization, labeled oligonucleotide (AID 1185); conditions: 15 min, higher = more signal, called active from +8 up or from −8 down
[4] = inhibitors of hydroxyurea-induced Chk1 phosphorylation, primary screen, imaging, HeLa, phospho-Chk1 antibody, percent positive cells (AID 1186); conditions: hydroxyurea-induced phospho-Chk1 immunofluorescence imaging, higher = more signal
[5] = inhibitors of hydroxyurea-induced Chk1 phosphorylation, primary screen, imaging, HeLa, phospho-Chk1 nuclear intensity (AID 1187); conditions: hydroxyurea-induced phospho-Chk1 immunofluorescence imaging, higher = more signal

Sequence of Homeobox protein Hox-A13 (Mus musculus) (Q62424 whole entry, looked up): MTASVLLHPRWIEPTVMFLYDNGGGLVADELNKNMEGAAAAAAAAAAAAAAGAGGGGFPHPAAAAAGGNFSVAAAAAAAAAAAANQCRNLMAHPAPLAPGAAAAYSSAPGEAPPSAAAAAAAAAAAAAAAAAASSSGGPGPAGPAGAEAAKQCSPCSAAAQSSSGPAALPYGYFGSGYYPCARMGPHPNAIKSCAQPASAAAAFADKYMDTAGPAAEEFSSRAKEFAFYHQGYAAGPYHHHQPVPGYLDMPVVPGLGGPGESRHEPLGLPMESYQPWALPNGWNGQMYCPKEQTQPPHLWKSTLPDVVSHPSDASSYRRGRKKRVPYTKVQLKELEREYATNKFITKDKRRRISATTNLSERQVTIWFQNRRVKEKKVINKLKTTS

SMILES	composite z-score [1]	composite z-score (XIP peptide (Xip251-270))	z-score [2]	z-score [3]	z-score [4]	z-score [5]
COC(=O)C[C@H]1O[C@]2(C(=O)N(C)c3ccccc32)[C@@H](C)[C@@H]1[Si](C)(C)c1ccccc1	-0.182 (inactive)	0.428	-1.48	-7.09 (inactive)	-0.0412 (inactive)	0.192 (inactive)
Cc1ccc(S[C@]2(C(=O)NCC(C)C)CC(=O)N(C(C)C)[C@@H]2c2ccc(CO)cc2I)cc1	0.708 (inactive)	0.689	-1.12	-2.86 (inactive)	-0.187 (inactive)	0.023 (inactive)
CCCCCN1CC=CC23O[C@@H]4/C=C\CCCOC(=O)C4[C@H]2C(=O)N(CCCCCO)[C@@H]3C1=O (stereo not given in full)	0.388 (inactive)	0.199	0.0701	-4.75 (inactive)	0.726 (inactive)	0.576 (inactive)
Cc1ccc(S(=O)(=O)N2[C@@H](c3ccccc3)C(C(=O)O)=CC[C@H]2c2ccc(F)cc2)cc1	-0.311 (inactive)	-0.0114	-0.204	-5.57 (inactive)	0.388 (inactive)	0.391 (inactive)
O=C1O[C@@H](c2ccccc2)[C@@H](c2ccccc2)N2[C@@H](c3ccc(OCCO)cc3)[C@]3(C(=O)Nc4ccc(C#CC5=CCCCC5)cc43)[C@@H](C(=O)Nc3nc4ccccc4s3)[C@H]12	-0.487 (inactive)	0.646	-1.38	-15.3 (active)	-0.176 (inactive)	-0.282 (inactive)
C=C[C@H](C)[C@@H](OC(=O)Nc1ccc(SC)cc1)c1ccc(OCCO)cc1	-0.0975 (inactive)	-0.0208	-0.526	-4.53 (inactive)	-0.328 (inactive)	-0.809 (inactive)
COc1cc2c(cc1O)C(C)N(Cc1sc3ccccc3c1Cl)CC2 (stereo not given)	-0.173 (inactive)	0.547	-1.37	-3.39 (inactive)	-0.632 (inactive)	-0.817 (inactive)
COC(=O)[C@@]1(Cc2ccc(F)cc2)[C@H]2c3cc(C(=O)N4CCCC4)n(CCSCCO)c3C[C@H]2CN1C(=O)c1ccccc1	0.159 (inactive)	-0.279	-1.41	-4.82 (inactive)	0.685 (inactive)	0.827 (inactive)
C=CCNC(=O)[C@H]1[C@@H]2C(=O)O[C@@H](c3ccccc3)[C@@H](c3ccccc3)N2[C@@H](c2ccc(OCCO)cc2)[C@]12C(=O)N(C(=O)OCCOC)c1ccc(C#CCC(C(=O)OC)C(=O)OC)cc12	0.275 (inactive)	0.734	-1.82	-0.253 (inactive)	0.338 (inactive)	0.475 (inactive)
C=C(COC)C(=O)CC[C@H](OC(C)=O)c1ccccc1OCCO	-0.245 (inactive)	0.337	-2.64	-3.78 (inactive)	-0.201 (inactive)	-0.218 (inactive)
O=C1c2ccccc2[C@@]2(Cc3ccccc3N(CC(F)(F)F)C2=O)[C@H](c2ccc(CO)cc2)N1Cc1ccccc1	-0.158 (inactive)	-0.48	-1.17	1.26 (inactive)	-0.191 (inactive)	-0.494 (inactive)
C=CCNC(=O)[C@@H]1[C@H]2C(=O)O[C@H](c3ccccc3)[C@H](c3ccccc3)N2[C@H](c2ccc(OCCO)cc2)[C@@]12C(=O)Nc1ccc(C#CC3=CCCCC3)cc12	1.45 (inactive)	0.799	-1.39	1.89 (inactive)	0.269 (inactive)	0.273 (inactive)
[N-]=[N+]=NCc1ccccc1C[C@@]1(C(=O)NCCN2CCOCC2)N=C(c2ccc(OCCCO)cc2)O[C@@H]1c1ccccc1	0.682 (inactive)	0.629	-2.11	-4.43 (inactive)	0.174 (inactive)	0.47 (inactive)
[N-]=[N+]=Nc1ccccc1C[C@@]1(C(=O)NCc2ccccc2)N=C(c2ccc(OCCCO)cc2)O[C@@H]1c1ccccc1	-0.116 (inactive)	0.746	-2.51	-2.4 (inactive)	-0.603 (inactive)	-0.942 (inactive)
C=C[C@H](OC)[C@@H](O)c1ccc(OC)c(O)c1	-1.51 (inactive)	1.1	-0.874	-1.36 (inactive)	0.171 (inactive)	0.705 (inactive)
COCCOC(=O)N1C(=O)[C@@]2(c3cc(C#CCCO)ccc31)[C@H](C(=O)N1CCN(c3ncccn3)CC1)[C@H]1C(=O)O[C@H](c3ccccc3)[C@H](c3ccccc3)N1[C@@H]2c1ccc(OCCO)cc1	0.472 (inactive)	0.838	-2.04	0.211 (inactive)	-0.0621 (inactive)	-0.0646 (inactive)
COCCOC(=O)N1C(=O)[C@@]2(c3cc(C#CCC(C(=O)OC)C(=O)OC)ccc31)[C@H](C(N)=O)[C@H]1C(=O)O[C@H](c3ccccc3)[C@H](c3ccccc3)N1[C@@H]2c1ccccc1OCCO	0.286 (inactive)	0.575	-1.93	-2.49 (inactive)	-0.663 (inactive)	-1.57 (inactive)
COc1ccc(C(=O)Nc2cccc(CN3C(=O)[C@]4(O[C@H](CC(=O)N(CCO)Cc5ccccc5)[C@@H]([Si](C)(C)c5ccc(OC)cc5)[C@@H]4C)c4ccccc43)c2)cc1	0.256 (inactive)	0.572	-2.49	-0.179 (inactive)	-0.571 (inactive)	0.0153 (inactive)
O=C1C2C=CC(C(O)c3ccccn3)N(Nc3ccc([N+](=O)[O-])cc3)C2C(=O)N1c1ccccc1 (stereo not given)	0.406 (inactive)	0.0784	-0.22	-5.58 (inactive)	1.25 (inactive)	-0.213 (inactive)
C=CCOC(=O)[C@@H]1[C@H]2C(=O)O[C@H](c3ccccc3)[C@H](c3ccccc3)N2[C@H](c2ccc(OCCOC(=O)[C@H]3C[C@H]4C(=O)N[C@@H](CCCCN(C)C)C(=O)N4[C@H]3c3cccc(OCCO)c3)cc2)[C@@]12C(=O)Nc1ccccc12	0.876 (inactive)	0.686	-0.405	-1.64 (inactive)	-0.224 (inactive)	-0.375 (inactive)
O=C1N(Cc2ccccc2)Cc2ccccc2C[C@@]12COC(c1ccc(OCCCO)cc1)=N2	0.704 (inactive)	0.311	-2.08	-4.67 (inactive)	-0.266 (inactive)	0.273 (inactive)
O=C1C[C@@](C(=O)NCC(F)(F)F)(c2ccc([N+](=O)[O-])cc2)[C@@H](c2ccc(CO)cc2I)N1CC12CC3CC(CC(C3)C1)C2	2.08 (inactive)	0.797	-1.23	-2.47 (inactive)	-0.353 (inactive)	-0.245 (inactive)
COCCOC(=O)N1C(=O)[C@@]2(c3cc(C#CCC(C(=O)OC)C(=O)OC)ccc31)[C@H](c1ccc(O)cc1)N1[C@H](c3ccccc3)[C@H](c3ccccc3)OC(=O)[C@H]1[C@@H]2C(=O)N1CCc2cc(OC)c(OC)cc2C1	0.406 (inactive)	0.803	-2.15	-1.37 (inactive)	-0.0407 (inactive)	0.46 (inactive)
[N-]=[N+]=NCc1ccccc1[C@H]1OC(c2ccc(OCCCO)cc2)=N[C@@]1(CCS(=O)(=O)c1ccccc1)C(=O)NCCN1CCOCC1	-0.0093 (inactive)	0.816	-2.35	-2.67 (inactive)	-0.0238 (inactive)	-0.0229 (inactive)
COc1cccc(C)c1NC(=O)O[C@H]1[C@H](OC(=O)Nc2ccc3c(c2)OCO3)[C@H](OC(=O)Nc2ccc3c(c2)OCO3)[C@@H](OC)O[C@@H]1CO	0.574 (inactive)	0.798	-2.29	-7.67 (inactive)	-0.698 (inactive)	-1.29 (inactive)
